The source made the active and inactive calls. The calls were made as follows: active = hit-call score of the fitted dose curve at least 0.9, where 1 is the maximum; inactive = score below 0.9.
What was measured:
[1] = ATG_Ets_CIS: Attagene CIS-FACTORIAL HepG2 Assay for human Erythroblast Transformation Specific (ETS) (AID 2282941); conditions: HepG2 ETS cis-reporter transcription, actives raise or lower the signal
Method in brief: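 Bidirectional fit versus DMSO of reporter mRNA signal, detected by RT-PCR and capillary electrophoresis in HepG2 cells transiently transfected with cis-element reporters and dosed 24 h.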

[2] = target: Hepatocyte nuclear factor 3-beta (Homo sapiens) (UniProt Q9Y261); test: ATG_FoxA2_CIS: Attagene CIS-FACTORIAL HepG2 Assay for human Forkhead box A2 (FOXA2) (AID 2282942); conditions: HepG2 cis-reporter transcription factor activity, 24 h; actives raise or lower the signal
Method in brief: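 Endogenous transcription factor activity was read in HepG2 cells carrying transiently transfected cis-promoter reporter units. After 24 h dosing, reporter mRNA was quantified by RT-PCR and capillary electrophoresis, and values fitted bidirectionally versus DMSO.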

[3] = ATG_FoxO_CIS: Attagene CIS-FACTORIAL HepG2 Assay for human Forkhead box O (FoxO) (AID 2282943); conditions: HepG2 Attagene cis-reporter, FoxO element, mRNA; actives raise or lower the signal
Method in brief: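 Read-out: fluorescence of 6-FAM-labelled reporter cDNA fragments resolved by capillary electrophoresis. Transiently transfected HepG2 cells were dosed for 24 h; activity fitted in both directions relative to DMSO controls.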

[4] = ATG_GATA_CIS: Attagene CIS-FACTORIAL HepG2 Assay for human GATA Binding Protein (AID 2282944); conditions: HepG2 GATA cis-element reporter, Attagene multiplex mRNA; actives raise or lower the signal
Method in brief: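 Reporter transcripts from a GATA cis-regulated unit, among multiplexed reporters in transfected HepG2 cells, were measured by RT-PCR with capillary electrophoresis after 24 h dosing. Induction or loss scored relative to DMSO.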

[5] = target: Bile acid receptor (Homo sapiens) (UniProt Q96RI1); test: ATG_IR1_CIS: Attagene CIS-FACTORIAL HepG2 Assay for human Nuclear Receptor Subfamily 1 Group H Member 4 (NR1H4), IR1 submotif (AID 2282946); conditions: IR1 reporter transcription, actives raise or lower the signal
Method in brief: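 Fluorescence of capillary-separated, HpaI-digested RT-PCR reporter products gave IR1-element mRNA induction in HepG2 cells 24 h after dosing. Endogenous transcription factors drove the cis-regulated reporters; activity was fitted bidirectionally against DMSO.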

[6] = ATG_GRE_CIS: Attagene CIS-FACTORIAL HepG2 Assay for human Glucocorticoid Response Elements (GRE) (AID 2282947); conditions: HepG2 GRE cis-reporter, Attagene multiplex mRNA; actives raise or lower the signal
Method in brief: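 Fluorescence intensity of reporter-specific cDNA fragments, separated by capillary electrophoresis, provides the signal. Constructs carry cis-regulating promoters in transiently transfected HepG2 liver cells; 24 h incubation; fitting is bidirectional against DMSO.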

[7] = ATG_M_32_CIS: Attagene CIS-FACTORIAL HepG2 Assay for M32 Transcription Factor (Internal Marker) (AID 2282949); conditions: HepG2 Attagene cis-factorial M32 reporter, mRNA; actives raise or lower the signal;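 also: background control marker of the multiplexed CIS panel rather than a real target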
Method in brief: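 HepG2 transfectants (cis-regulated reporter transcription units) dosed 24 h. Reporter mRNA by RT-PCR plus CE, analysed as gain or loss relative to DMSO.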

[8] = ATG_M_06_CIS: Attagene CIS-FACTORIAL HepG2 Assay for M06 Transcription Factor (Internal Marker) (AID 2282950); conditions: HepG2 Attagene CIS-FACTORIAL M06 internal marker reporter; actives raise or lower the signal
Method in brief: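 Serves as a background control readout. Transfected HepG2 exposed to compounds for 24 h, then reporter transcripts quantified by fluorescent RT-PCR and capillary electrophoresis. Both directions fitted against DMSO baseline.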

[9] = target: Hypoxia-inducible factor 1-alpha (Homo sapiens) (UniProt Q16665); test: ATG_HIF1a_CIS: Attagene CIS-FACTORIAL HepG2 Assay for human Hypoxia Inducible Factor 1 (HIF1A) (AID 2282951); conditions: HepG2 Attagene cis-factorial HIF1a reporter transcription; actives raise or lower the signal
Method in brief: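 Measures endogenous transcription-factor activity through cis-regulated reporter mRNA in HepG2. Cells dosed 24 h; transcripts quantified by RT-PCR with 6-FAM-labelled products separated by capillary electrophoresis; DMSO serves as negative control.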

[10] = target: Hepatocyte nuclear factor 6 (Homo sapiens) (UniProt Q9UBC0); test: ATG_HNF6_CIS: Attagene CIS-FACTORIAL HepG2 Assay for human Hepatocyte Nuclear Factor 6 (HNF6) (AID 2282952); conditions: HepG2 Attagene cis-factorial HNF6 reporter transcription; actives raise or lower the signal
Method in brief: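 First, HepG2 cells were transfected with the multiplexed cis reporter library and dosed with chemical for 24 h. Next, RNA was reverse-transcribed, PCR-amplified and fluorescently labelled. Finally, HpaI-digested fragments were read by capillary electrophoresis.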

[11] = target: Heat shock factor protein 1 (Homo sapiens) (UniProt Q00613); test: ATG_HSE_CIS: Attagene CIS-FACTORIAL HepG2 Assay for human Heat Shock Transcription Factor 1 (HSE) (AID 2282953); conditions: HepG2 HSE cis-reporter, Attagene RNA transcription; actives raise or lower the signal
Method in brief: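 Endogenous transcription factor activity in transiently transfected HepG2, read as reporter mRNA by RT-PCR with fluorescent capillary electrophoresis after 24 h. Gain or loss of signal fitted versus DMSO baseline.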

[12] = ATG_MRE_CIS: Attagene CIS-FACTORIAL HepG2 Assay for human Metal Responsive Element (MRE) (AID 2282954); conditions: HepG2 MRE cis-reporter transcription, Attagene multiplex; actives raise or lower the signal
Method in brief: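 Measured here is mRNA induction from an MRE cis-element reporter in HepG2 after 24 h, quantified by fluorescence of labelled RT-PCR products on capillary electrophoresis; gain- and loss-of-signal fits use DMSO as baseline.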

[13] = ATG_PBREM_CIS: Attagene CIS-FACTORIAL HepG2 Assay for human Phenobarbital-responsive Enhancer Module (PBREM) (AID 2282955); conditions: HepG2 PBREM cis-reporter, Attagene multiplexed transcription; actives raise or lower the signal
Method in brief: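 Fluorescence of labelled reporter cDNA fragments, resolved by capillary electrophoresis, gives mRNA induction in transfected HepG2 cells treated for 24 h; DMSO serves as negative control and baseline.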

[14] = target: Paired box protein Pax-6 (Homo sapiens) (UniProt P26367); test: ATG_Pax6_CIS: Attagene CIS-FACTORIAL HepG2 Assay for human Paired Box 6 (PAX6) (AID 2282956); conditions: HepG2 CIS-FACTORIAL PAX6 reporter transcription, RNA readout; actives raise or lower the signal
Method in brief: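 DMSO-referenced bidirectional fits of reporter mRNA fluorescence; HepG2 with transient cis-promoter MRTUs, 24 h post-dose, RT-PCR plus capillary electrophoresis detection.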

[15] = ATG_PXRE_CIS: Attagene CIS-FACTORIAL HepG2 Assay for human Pregnane X Receptor Element (PXRE) (AID 2282957); conditions: HepG2 Attagene CIS-FACTORIAL PXRE reporter, mRNA; actives raise or lower the signal
Method in brief: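 After a 24 h chemical incubation, total RNA from transfected HepG2 cells was reverse-transcribed and reporter cDNA amplified, FAM-labeled, HpaI-digested and sized by capillary electrophoresis. DMSO served as baseline for bidirectional curve fitting.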

[16] = ATG_PPRE_CIS: Attagene CIS-FACTORIAL HepG2 Assay for human Peroxisome Proliferator-activated Response Element (PPRE) (AID 2282958); conditions: HepG2 PPRE cis-element reporter, Attagene transcription factor profiling; actives raise or lower the signal
Method in brief: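 Cells are first transfected transiently with the multiplexed reporter library, then dosed for 24 h. Total RNA is reverse-transcribed, amplified, fluorescently end-labeled and HpaI-cut before capillary electrophoresis; activity is fitted bidirectionally against DMSO controls.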

[17] = ATG_Sox_CIS: Attagene CIS-FACTORIAL HepG2 Assay for human SRY-box transcription factor (SOX) (AID 2282960); conditions: HepG2 Attagene cis-factorial SOX reporter, mRNA; actives raise or lower the signal
Method in brief: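 Transient MRTU transfection of HepG2; 24 h compound incubation; TriZol RNA, oligo(dT) RT, PCR, 6-FAM primer extension, HpaI cut, CE. Bidirectional fit, DMSO = baseline.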

[18] = ATG_ISRE_CIS: Attagene CIS-FACTORIAL HepG2 Assay for human Interferon Regulatory Factor 1 (IRF1) binding to an Interferon-Stimulated Response Element (ISRE) (AID 2282948); conditions: HepG2 ISRE cis-reporter (Attagene), mRNA transcription readout; actives raise or lower the signal
Method in brief: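 Uses HepG2 liver cells transfected with cis-regulated reporters and measures mRNA 24 h post-dosing through RT-PCR, primer-extension labelling and capillary electrophoresis, with DMSO as negative control.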

[19] = ATG_RORE_CIS: Attagene CIS-FACTORIAL HepG2 Assay for human RAR-related Orphan Receptor Element (RORE) (AID 2282959); conditions: HepG2 Attagene cis-factorial RORE reporter, mRNA; actives raise or lower the signal
Method in brief: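 Cells were HepG2 carrying transfected cis-regulated reporter constructs, dosed for 24 hours. Total RNA was reverse-transcribed and reporter cDNA amplified, fluorescently labeled and sized by capillary electrophoresis. Activity was fitted bidirectionally relative to DMSO.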

[20] = ATG_GLI_CIS: Attagene CIS-FACTORIAL HepG2 Assay for human Zinc Finger Protein GLI1 (AID 2282945); conditions: HepG2, Attagene cis-factorial reporter mRNA, GLI element; actives raise or lower the signal
Method in brief: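 Transiently transfected HepG2 cells report endogenous transcription factor activity via cis-element-driven reporter units. After 24 h compound exposure, reporter mRNA was measured by RT-PCR with capillary electrophoresis; bidirectional fitting against DMSO baseline.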

Measured: AC50

Sequence of Paired box protein Pax-6 (Homo sapiens) (P26367 whole entry, looked up): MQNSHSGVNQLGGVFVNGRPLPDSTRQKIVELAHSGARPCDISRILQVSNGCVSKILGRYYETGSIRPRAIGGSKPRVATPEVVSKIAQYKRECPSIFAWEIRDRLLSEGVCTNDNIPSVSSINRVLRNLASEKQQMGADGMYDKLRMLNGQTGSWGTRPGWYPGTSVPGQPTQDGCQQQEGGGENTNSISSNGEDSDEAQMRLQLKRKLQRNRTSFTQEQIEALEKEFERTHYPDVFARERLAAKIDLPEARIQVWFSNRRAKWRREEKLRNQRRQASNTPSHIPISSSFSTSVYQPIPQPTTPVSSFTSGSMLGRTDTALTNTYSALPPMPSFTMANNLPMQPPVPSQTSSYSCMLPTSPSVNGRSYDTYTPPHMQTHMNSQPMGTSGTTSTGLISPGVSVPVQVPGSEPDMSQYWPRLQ
Sequence of Bile acid receptor (Homo sapiens) (Q96RI1 whole entry, looked up): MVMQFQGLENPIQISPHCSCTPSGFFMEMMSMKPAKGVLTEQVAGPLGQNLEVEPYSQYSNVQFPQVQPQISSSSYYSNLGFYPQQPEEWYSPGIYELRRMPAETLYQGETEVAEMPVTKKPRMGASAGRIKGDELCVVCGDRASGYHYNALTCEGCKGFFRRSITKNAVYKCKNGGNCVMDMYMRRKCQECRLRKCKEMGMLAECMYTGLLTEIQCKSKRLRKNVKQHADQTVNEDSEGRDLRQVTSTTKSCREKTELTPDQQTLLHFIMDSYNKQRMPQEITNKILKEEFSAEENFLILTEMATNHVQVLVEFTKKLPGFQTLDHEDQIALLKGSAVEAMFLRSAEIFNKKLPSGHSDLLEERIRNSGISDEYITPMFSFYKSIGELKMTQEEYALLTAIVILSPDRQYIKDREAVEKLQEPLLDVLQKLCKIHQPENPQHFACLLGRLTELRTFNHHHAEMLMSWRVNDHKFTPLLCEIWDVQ
Sequence of Hypoxia-inducible factor 1-alpha (Homo sapiens) (Q16665 whole entry, looked up): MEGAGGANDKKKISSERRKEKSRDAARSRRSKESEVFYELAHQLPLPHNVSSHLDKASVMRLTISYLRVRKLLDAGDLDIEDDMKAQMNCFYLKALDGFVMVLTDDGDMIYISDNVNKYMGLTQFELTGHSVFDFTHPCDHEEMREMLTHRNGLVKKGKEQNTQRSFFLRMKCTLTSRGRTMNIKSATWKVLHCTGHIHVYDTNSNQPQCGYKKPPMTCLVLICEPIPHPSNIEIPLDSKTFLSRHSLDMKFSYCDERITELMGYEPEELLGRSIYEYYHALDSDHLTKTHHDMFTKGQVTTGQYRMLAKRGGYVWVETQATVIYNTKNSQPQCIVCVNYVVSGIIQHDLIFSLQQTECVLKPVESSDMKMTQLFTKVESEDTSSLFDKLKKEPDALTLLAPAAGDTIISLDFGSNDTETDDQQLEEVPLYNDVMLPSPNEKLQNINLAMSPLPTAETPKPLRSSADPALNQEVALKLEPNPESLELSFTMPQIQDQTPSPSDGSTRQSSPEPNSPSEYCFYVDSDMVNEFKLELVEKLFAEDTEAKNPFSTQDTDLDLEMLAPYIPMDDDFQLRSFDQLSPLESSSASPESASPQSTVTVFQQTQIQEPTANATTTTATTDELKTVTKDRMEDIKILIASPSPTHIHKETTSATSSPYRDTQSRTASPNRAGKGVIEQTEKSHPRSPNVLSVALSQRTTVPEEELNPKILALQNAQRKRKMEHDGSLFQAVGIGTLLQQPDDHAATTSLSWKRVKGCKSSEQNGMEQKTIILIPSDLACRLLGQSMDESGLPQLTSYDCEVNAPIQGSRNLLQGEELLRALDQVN
Sequence of Heat shock factor protein 1 (Homo sapiens) (Q00613 whole entry, looked up): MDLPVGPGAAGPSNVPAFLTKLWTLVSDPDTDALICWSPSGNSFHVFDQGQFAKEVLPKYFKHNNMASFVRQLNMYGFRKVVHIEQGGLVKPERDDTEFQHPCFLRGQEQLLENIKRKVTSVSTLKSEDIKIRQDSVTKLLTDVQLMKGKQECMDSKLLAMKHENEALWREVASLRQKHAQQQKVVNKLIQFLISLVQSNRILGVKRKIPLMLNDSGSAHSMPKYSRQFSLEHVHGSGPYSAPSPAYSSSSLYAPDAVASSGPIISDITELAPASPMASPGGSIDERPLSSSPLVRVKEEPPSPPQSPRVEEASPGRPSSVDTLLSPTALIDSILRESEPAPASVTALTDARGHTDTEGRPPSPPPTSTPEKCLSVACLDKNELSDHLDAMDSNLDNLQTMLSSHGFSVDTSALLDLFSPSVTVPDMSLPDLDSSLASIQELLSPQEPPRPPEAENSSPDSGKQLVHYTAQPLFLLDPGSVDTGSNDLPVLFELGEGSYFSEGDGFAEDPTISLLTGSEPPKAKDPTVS
Sequence of Hepatocyte nuclear factor 6 (Homo sapiens) (Q9UBC0 whole entry, looked up, the tested form may be a part): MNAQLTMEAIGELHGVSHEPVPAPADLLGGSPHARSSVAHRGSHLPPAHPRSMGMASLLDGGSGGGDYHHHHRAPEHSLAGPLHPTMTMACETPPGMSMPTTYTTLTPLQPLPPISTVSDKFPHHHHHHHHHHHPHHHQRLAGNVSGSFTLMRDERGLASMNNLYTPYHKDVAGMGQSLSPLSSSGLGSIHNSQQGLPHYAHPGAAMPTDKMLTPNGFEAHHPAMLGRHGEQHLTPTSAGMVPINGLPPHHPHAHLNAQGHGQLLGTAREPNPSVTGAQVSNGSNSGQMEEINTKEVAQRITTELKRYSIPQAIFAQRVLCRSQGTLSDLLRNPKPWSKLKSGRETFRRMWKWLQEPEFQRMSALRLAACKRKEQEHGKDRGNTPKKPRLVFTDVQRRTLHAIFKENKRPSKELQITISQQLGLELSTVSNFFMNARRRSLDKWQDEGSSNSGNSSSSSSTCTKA
Sequence of Hepatocyte nuclear factor 3-beta (Homo sapiens) (Q9Y261 whole entry, looked up): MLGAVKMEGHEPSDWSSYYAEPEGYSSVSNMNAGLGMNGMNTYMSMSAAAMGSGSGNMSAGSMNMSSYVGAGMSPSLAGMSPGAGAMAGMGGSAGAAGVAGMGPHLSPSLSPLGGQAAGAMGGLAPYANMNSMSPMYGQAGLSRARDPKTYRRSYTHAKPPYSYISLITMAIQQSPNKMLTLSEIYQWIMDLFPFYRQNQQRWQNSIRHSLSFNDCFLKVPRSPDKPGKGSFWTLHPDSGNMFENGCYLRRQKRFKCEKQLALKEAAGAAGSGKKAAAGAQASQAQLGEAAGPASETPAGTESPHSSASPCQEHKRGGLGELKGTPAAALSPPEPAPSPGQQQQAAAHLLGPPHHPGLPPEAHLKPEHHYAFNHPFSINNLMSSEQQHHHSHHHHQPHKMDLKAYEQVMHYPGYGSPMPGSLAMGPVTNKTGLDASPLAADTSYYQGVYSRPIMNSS

CCC(C)(C)c1ccc(O)c(C(C)(C)CC)c1
active: [5] 5.81 µM | [15] 2.73 µM | [16] 11.1 µM
not listed: [18] | [19] | [20]
inactive: all other assays above

N#CCc1ccc(Cl)cc1
active: [15] 48.5 µM
not listed: [8] | [13] | [20]
inactive: all other assays above

CN(C)P(=O)(N(C)C)N(C)C
not listed: [6] | [13] | [20]
inactive: all other assays above

Cc1ccccc1C(=O)Nc1cccc(OC(C)C)c1
active: [15] 2.89 µM
not listed: [5] | [12] | [18]
inactive: all other assays above

Cn1sc(Cl)cc1=O
active: [16] 100 µM
not listed: [20]
inactive: all other assays above

CC1(C)Cc2cccc(O)c2O1
active: [15] 7.98 µM
not listed: [5] | [6] | [16] | [19]
inactive: all other assays above

Reference: PubChem BioAssay (EPA / NIEHS)
